From PubChem BioAssay (EPA / NIEHS) come the findings set out here.

Structures are written as SMILES. Several values for one entry are separate records, joined by “and”; a condition that tells them apart may be missing. Equal entries are not always repeated. Results filed as inconclusive are left out. More than one record can exist for a structure, and the calls need not agree. Activity calls are given as the source filed them. How the source made its calls, unless noted: active means hit-call score of the fitted dose curve at least 0.9, where 1 is the maximum; inactive means score below 0.9.

Assay [1] can be described thus: BSK_SAg_PBMCCytotoxicity: PBMC Cytotoxicity Assessment in the BioMAP Diversity Plus: SAg Assay (AID 2283093).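 Further: PBMC viability measured as Alamar Blue reduction fluorescence at 546/580 nm; fitted both ways against DMSO so a hit may be loss or gain of signal.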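 On AC50: PBMC superantigen activated with SEB plus TSST-1 one hour after compound addition.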 The settings on record: primary human HUVEC with PBMC. An outline of the steps: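 Human umbilical vein endothelial cells co-cultured with PBMC; PBMC (75,000/well) pre-treated with compound 1 h, then activated with SEB and TSST-1 (20 ng/mL final each) for 90 h. Alamar Blue added 6 h, fluorescence 546/580 nm; bidirectional fit versus DMSO.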

Read-out in assay [2]: Interleukin-8 (IL8), CXCL8 (gene 3576)
Kind of assay: BSK_SAg_IL8: BioMAP Diversity Plus: SAg Assay for Interleukin-8 (IL8) Biomarker Activity (AID 2283094). The settings on record: primary human HUVEC with PBMC; actives raise or lower the signal. A digest of the protocol: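 Human umbilical vein endothelial cells co-cultured with peripheral blood mononuclear cells; IL-8 measured by ELISA 24 h after chemical dosing. Bidirectional concentration-response fitting used DMSO as negative control and activity baseline.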

Assay [3] in a line: BSK_SAg_Proliferation: Cell Proliferation Assessment in the BioMAP Diversity Plus: SAg Assay (AID 2283095).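 Further: relative cell number as total protein by SRB absorbance in sub-confluent culture.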 Conditions: primary human HUVEC with PBMC. An outline of the steps: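 Human umbilical vein endothelial cells co-cultured with peripheral blood mononuclear cells; total protein measured by sulforhodamine B staining (0.1% SRB after 10% TCA fixation), absorbance at 560 nm, at 96 h. Bidirectional fit against DMSO baseline.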

The nature of assay [4]: BSK_SAg_SRB: Viability Assessment in the BioMAP Diversity Plus: SAg Assay (AID 2283096).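 Further: cells read one day after compound addition; hits may be either gain or loss of signal compared with DMSO.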 The settings on record: primary human HUVEC with PBMC. A digest of the protocol:
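Endothelial/PBMC primary human co-culture; compound 24 h; fix 10% TCA, stain 0.1% SRB, A560; protein content as cytotoxicity proxy; bidirectional curve fit, DMSO = baseline.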

Assay [5] has as its target Cytochrome P450 2C19 (Homo sapiens) (UniProt P33261). Kind of assay: NVS_ADME_hCYP2C19: NovaScreen (NVS) CYP450-related Enzyme Activity (ADME) Assay for human CYP2C19 (AID 2283113; active means hit-call score of the fitted dose curve at least 0.9, where 1 is the maximum;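 on AC50: potency for inhibition seen as loss of fluorescent signal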). A digest of the protocol: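 Recombinant insect-cell-expressed enzyme, fluorescent substrate, 1 h after chemical addition, fluorescence intensity. Baseline = acetonitrile vehicle; activity scored as signal loss. Primary HTS single concentration 10 uM, duplicate; actives retested in concentration series.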

Assay [6] addresses human Phosphodiesterase 10 (PDE10), PDE10A (gene 10846) (UniProt Q9Y233). Kind of assay: NVS_ENZ_hPDE10: NovaScreen (NVS) Enzymatic Assay for human Phosphodiesterase 10 (PDE10) (AID 2283195; active means hit-call score of the fitted dose curve at least 0.9, where 1 is the maximum). A digest of the protocol:
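Fluorescence/mobility-shift readout of PDE10A enzyme activity, taken 1 h post-dosing. Primary screen in duplicate at 25 uM; actives (e.g. ≥30% inhibition) retested as singleton concentration-response, top concentration 50 uM.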

Assay [7] addresses human CYP19A1, CYP19A1 (gene 1588) (UniProt P11511). Kind of assay: NVS_ADME_hCYP19A1: NovaScreen (NVS) CYP450-related Enzyme Activity (ADME) Assay for human CYP19A1 (AID 2283098; active means hit-call score of the fitted dose curve at least 0.9, where 1 is the maximum;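 further: potency for inhibitors seen as loss of fluorescent enzyme signal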). An outline of the steps: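 Cell-free enzyme assay with recombinant protein and a specific fluorogenic substrate, read by fluorescence intensity 0.5 h after dosing. Primary screen ran in duplicate at 10 uM; actives were retested in concentration series. Loss of signal versus acetonitrile baseline.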

Assay [8] has as its target Cytochrome P450 3A4 (Homo sapiens) (UniProt P08684). Kind of assay: NVS_ADME_hCYP3A4: NovaScreen (NVS) CYP450-related Enzyme Activity (ADME) Assay for human CYP3A4 (AID 2283110; active means hit-call score of the fitted dose curve at least 0.9, where 1 is the maximum). A digest of the protocol: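 Cell-free assay using insect-cell-expressed human CYP3A4 with a fluorogenic substrate; fluorescence intensity was read 0.33 hour after dosing. Loss of signal relative to acetonitrile vehicle indicated inhibition. Primary single-concentration screen at 10 uM, in duplicate, then concentration series.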

Assay [9] addresses human Caspase 5 (CASP5), CASP5 (gene 838) (UniProt P51878). Kind of assay: NVS_ENZ_hCASP5: NovaScreen (NVS) Enzymatic Assay for human Caspase 5 (CASP5) (AID 2283137; active means hit-call score of the fitted dose curve at least 0.9, where 1 is the maximum). A digest of the protocol:
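Recombinant E. coli-expressed human caspase 5 in a cell-free enzyme assay; fluorescence intensity read 2 hours after chemical dosing. Single-concentration duplicate screen at 25 uM, then concentration-response up to 50 uM for hits; DMSO negative control.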

The target of assay [10] is human Dual Specificity Protein Phosphatase 3 (DUSP3), DUSP3 (gene 1845) (UniProt P51452). Kind of assay: NVS_ENZ_hDUSP3: NovaScreen (NVS) Enzymatic Assay for human Dual Specificity Protein Phosphatase 3 (DUSP3) (AID 2283152; active means hit-call score of the fitted dose curve at least 0.9, where 1 is the maximum;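 further: phosphatase activity of recombinant human DUSP3 on a fluorogenic substrate without cells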). A digest of the protocol:
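Cell-free assay with recombinant human DUSP3 and fluorogenic substrate, read by fluorescence intensity. Primary screen ran duplicate at 25 uM; actives followed up in concentration series; loss of signal versus DMSO scored.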

Assay [11] concerns the target human Esterase Plasma (ES), BCHE (gene 590) (UniProt P06276). Kind of assay: NVS_ENZ_hES: NovaScreen (NVS) Enzymatic Assay for human Esterase Plasma (ES) (AID 2283157; active means hit-call score of the fitted dose curve at least 0.9, where 1 is the maximum). An outline of the steps:
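Cell-free enzyme assay using esterase extracted from human plasma; colorimetric absorbance read 0.25 hour after dosing. Single-concentration duplicate screen at 25 uM, then concentration-response up to 50 uM; loss of signal scored against DMSO baseline.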

In assay [12] the target is sheep Cyclooxygenase-1 (Cox1), PTGS1 (gene 443551) (UniProt P05979). Kind of assay: NVS_ENZ_oCOX1: NovaScreen (NVS) Enzymatic Assay for sheep Cyclooxygenase-1 (Cox1) (AID 2283239; active means hit-call score of the fitted dose curve at least 0.9, where 1 is the maximum;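 further: actives reduce cyclooxygenase activity so potencies are for inhibitors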). An outline of the steps:
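Ovine seminal vesicle extract; absorbance (colorimetric) enzyme read-out at 0.66 h post-dose. Primary: single conc 25 uM, duplicate. Follow-up: concentration series on actives. Activity = signal loss vs DMSO baseline.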

For assay [13], the target named is human CYP2C9, CYP2C9 (gene 1559) (UniProt P11712). Kind of assay: NVS_ADME_hCYP2C9: NovaScreen (NVS) CYP450-related Enzyme Activity (ADME) Assay for human CYP2C9 (AID 2283108; active means hit-call score of the fitted dose curve at least 0.9, where 1 is the maximum). A digest of the protocol:
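Cell-free assay of recombinant human CYP2C9 produced in Sf9 cells, with enzyme activity read by fluorescence intensity 0.75 h after compound addition. Loss of signal versus an acetonitrile negative control indicates inhibition. Primary screen used 10 uM in duplicate; actives were retested in concentration series.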

Assay [14] addresses human Ephrin type-A Receptor 1 (EphA1), EPHA1 (gene 2041) (UniProt P21709). Kind of assay: NVS_ENZ_hEphA1: NovaScreen (NVS) Enzymatic Assay for human Ephrin type-A Receptor 1 (EphA1) (AID 2283158; active means hit-call score of the fitted dose curve at least 0.9, where 1 is the maximum;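 further: activity is signal loss versus DMSO meaning EphA1 kinase inhibition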). A digest of the protocol: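 Recombinant kinase, fluorescent substrate, mobility-shift separation, fluorescence read at 1 h. Single-point duplicates at 25 uM; hits (e.g., ≥30% inhibition) run singleton concentration-response, max 50 uM. DMSO = negative control/baseline.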

Chain of human Esterase Plasma (ES), BCHE (gene 590) (P06276 whole entry, looked up): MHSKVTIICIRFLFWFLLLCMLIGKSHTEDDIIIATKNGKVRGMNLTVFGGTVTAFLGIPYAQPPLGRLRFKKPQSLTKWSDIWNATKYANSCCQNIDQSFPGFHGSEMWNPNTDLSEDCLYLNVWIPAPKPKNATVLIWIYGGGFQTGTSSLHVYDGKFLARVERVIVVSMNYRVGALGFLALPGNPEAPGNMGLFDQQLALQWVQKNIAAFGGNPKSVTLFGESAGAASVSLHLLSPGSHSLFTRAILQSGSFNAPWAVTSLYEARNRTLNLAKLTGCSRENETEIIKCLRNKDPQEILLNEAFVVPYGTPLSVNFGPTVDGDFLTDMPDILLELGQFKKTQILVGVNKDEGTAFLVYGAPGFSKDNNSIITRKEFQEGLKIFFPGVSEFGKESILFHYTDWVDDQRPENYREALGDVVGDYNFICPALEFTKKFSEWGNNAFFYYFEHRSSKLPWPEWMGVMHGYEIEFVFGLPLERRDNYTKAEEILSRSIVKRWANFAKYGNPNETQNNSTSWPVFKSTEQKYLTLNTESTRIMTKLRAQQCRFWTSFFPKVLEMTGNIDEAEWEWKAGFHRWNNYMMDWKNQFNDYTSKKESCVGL
Chain of sheep Cyclooxygenase-1 (Cox1), PTGS1 (gene 443551) (P05979 whole entry, looked up): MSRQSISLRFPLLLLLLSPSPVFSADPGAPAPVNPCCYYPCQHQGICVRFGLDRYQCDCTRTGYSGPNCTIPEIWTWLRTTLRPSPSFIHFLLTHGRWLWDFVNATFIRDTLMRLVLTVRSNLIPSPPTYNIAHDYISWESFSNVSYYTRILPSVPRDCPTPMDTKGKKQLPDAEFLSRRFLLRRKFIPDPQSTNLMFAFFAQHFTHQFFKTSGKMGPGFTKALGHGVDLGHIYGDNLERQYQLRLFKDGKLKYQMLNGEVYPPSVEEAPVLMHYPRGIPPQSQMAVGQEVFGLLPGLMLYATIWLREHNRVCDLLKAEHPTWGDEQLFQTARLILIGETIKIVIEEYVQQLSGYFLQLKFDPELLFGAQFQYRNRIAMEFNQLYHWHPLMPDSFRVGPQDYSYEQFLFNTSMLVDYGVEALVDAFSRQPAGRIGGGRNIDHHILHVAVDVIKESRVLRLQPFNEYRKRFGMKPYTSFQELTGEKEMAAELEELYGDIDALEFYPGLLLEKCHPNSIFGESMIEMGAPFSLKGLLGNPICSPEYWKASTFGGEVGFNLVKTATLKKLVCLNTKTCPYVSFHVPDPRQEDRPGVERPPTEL
Chain of human Phosphodiesterase 10 (PDE10), PDE10A (gene 10846) (Q9Y233 whole entry, looked up): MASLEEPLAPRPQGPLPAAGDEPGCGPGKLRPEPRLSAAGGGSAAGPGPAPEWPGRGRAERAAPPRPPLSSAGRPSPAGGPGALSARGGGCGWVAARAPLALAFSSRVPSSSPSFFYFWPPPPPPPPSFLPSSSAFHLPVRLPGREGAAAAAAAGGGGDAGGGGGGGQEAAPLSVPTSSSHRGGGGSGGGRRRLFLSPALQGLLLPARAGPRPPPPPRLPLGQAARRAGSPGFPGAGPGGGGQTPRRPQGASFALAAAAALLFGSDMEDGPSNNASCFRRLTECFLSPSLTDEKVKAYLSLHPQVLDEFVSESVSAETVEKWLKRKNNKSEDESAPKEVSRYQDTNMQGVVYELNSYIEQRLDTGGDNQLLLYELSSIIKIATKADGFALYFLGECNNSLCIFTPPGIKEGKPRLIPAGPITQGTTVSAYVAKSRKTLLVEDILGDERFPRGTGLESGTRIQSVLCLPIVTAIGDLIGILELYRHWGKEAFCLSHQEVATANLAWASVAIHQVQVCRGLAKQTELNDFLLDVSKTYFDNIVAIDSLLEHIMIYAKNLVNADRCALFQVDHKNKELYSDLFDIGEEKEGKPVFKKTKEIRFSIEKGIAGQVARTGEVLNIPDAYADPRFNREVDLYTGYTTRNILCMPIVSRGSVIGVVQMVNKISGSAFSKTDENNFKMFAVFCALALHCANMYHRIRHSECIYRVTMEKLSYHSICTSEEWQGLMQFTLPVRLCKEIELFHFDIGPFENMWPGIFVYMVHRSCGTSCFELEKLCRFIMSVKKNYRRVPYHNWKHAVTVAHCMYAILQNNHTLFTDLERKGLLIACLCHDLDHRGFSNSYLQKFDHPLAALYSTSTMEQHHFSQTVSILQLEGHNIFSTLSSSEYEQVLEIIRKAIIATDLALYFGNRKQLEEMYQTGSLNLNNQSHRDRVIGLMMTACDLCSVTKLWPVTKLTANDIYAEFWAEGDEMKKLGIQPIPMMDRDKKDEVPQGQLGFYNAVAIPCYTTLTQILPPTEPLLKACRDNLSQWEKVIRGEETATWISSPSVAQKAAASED
Chain of human Dual Specificity Protein Phosphatase 3 (DUSP3), DUSP3 (gene 1845) (P51452 whole entry, looked up): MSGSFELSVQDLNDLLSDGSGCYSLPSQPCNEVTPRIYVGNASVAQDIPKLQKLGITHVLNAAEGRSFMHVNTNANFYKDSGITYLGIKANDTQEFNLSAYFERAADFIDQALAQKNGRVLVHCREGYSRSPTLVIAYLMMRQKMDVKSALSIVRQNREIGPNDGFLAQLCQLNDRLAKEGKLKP
Chain of human CYP19A1, CYP19A1 (gene 1588) (P11511 whole entry, looked up): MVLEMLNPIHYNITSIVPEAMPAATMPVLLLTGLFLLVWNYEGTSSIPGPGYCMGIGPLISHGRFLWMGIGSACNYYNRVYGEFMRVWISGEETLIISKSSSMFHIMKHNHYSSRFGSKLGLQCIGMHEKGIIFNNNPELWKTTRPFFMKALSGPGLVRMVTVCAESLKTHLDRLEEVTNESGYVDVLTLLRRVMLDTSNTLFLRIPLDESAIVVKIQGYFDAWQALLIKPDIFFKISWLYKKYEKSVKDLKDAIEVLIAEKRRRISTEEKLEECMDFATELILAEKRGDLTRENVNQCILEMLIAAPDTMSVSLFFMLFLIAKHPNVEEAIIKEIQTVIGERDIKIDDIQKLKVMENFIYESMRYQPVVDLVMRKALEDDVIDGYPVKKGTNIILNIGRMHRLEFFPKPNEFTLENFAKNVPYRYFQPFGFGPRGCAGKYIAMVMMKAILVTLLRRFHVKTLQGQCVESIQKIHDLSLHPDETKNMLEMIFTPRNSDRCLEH
Chain of human Caspase 5 (CASP5), CASP5 (gene 838) (P51878 whole entry, looked up): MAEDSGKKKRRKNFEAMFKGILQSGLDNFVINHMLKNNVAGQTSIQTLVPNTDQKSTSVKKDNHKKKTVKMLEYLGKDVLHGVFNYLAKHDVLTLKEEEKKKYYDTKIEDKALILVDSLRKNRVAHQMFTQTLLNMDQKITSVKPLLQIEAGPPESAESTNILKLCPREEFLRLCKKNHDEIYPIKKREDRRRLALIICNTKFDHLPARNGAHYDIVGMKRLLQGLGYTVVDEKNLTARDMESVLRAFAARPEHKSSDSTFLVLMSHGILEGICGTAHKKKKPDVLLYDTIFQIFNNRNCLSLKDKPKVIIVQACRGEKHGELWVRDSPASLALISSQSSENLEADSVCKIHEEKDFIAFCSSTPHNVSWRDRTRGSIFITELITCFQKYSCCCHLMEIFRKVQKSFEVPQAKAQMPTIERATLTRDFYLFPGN
Chain of human CYP2C9, CYP2C9 (gene 1559) (P11712 whole entry, looked up): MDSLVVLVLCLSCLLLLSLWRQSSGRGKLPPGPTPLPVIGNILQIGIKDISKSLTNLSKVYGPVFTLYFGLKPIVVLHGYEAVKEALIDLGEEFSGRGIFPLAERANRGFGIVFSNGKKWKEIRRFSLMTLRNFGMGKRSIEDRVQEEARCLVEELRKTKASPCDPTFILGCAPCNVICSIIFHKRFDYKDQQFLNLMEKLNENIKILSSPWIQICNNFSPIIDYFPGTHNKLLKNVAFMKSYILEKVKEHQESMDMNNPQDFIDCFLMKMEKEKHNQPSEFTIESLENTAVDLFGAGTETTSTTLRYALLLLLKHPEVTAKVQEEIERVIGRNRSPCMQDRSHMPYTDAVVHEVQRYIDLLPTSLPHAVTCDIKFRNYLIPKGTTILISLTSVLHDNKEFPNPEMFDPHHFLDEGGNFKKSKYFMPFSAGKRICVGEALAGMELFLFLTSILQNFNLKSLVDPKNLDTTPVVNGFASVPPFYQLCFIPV
Chain of Cytochrome P450 3A4 (Homo sapiens) (P08684 whole entry, looked up): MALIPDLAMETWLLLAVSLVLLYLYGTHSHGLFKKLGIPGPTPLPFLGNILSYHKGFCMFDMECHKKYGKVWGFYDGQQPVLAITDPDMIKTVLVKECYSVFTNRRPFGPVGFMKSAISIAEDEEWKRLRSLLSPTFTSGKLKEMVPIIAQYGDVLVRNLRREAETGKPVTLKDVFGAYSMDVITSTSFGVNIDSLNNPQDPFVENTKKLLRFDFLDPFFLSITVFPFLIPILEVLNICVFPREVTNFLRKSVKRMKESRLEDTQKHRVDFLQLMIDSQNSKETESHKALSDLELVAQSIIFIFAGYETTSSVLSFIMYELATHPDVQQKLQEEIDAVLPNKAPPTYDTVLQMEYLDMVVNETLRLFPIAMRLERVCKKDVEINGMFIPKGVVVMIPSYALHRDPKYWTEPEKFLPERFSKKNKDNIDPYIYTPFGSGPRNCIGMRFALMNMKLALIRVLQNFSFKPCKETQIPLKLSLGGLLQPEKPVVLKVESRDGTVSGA

On to `COc1cc(C=O)ccc1OC(=O)C(C)C`, for which the outcome in assay [1], in [2], in [3] and in [4] was inactive.

For the molecule `Nc1cc([N+](=O)[O-])ccc1O`, the result in [1], in assay [2], in [3] and in [4] was inactive.

As for `NCCNCCN`, the outcome in [1], in assay [2], in assay [3] and in [4] was inactive.

`CCCCCCCCC=O`: the outcome in [1], in assay [2], in assay [3] and in assay [4] was inactive.

`O=C(O)c1cn(-c2ccc(F)cc2)c2cc(N3CCNCC3)c(F)cc2c1=O`: the outcome in assay [1], in assay [2], in [3] and in assay [4] was inactive.

On to `N#Cc1ccc(CC(=NNC(=O)Nc2ccc(OC(F)(F)F)cc2)c2cccc(C(F)(F)F)c2)cc1`, for which the result in assay [1], in assay [2], in [3] and in assay [4] was inactive.

On to `CN(CCOc1ccc(CC2SC(=O)NC2=O)cc1)c1ccccn1` (stereo not given), for which the result in [1] and in assay [4] was inactive. Also, the half-maximal activity concentration (AC50) in assay [2] and in assay [3] was 20 µM (active) each time.

Regarding `O=C(O)C[C@H](O)C[C@H](O)/C=C/c1c(C2CC2)nc2ccccc2c1-c1ccc(F)cc1`, the outcome in assay [1] was inactive. In addition, the AC50 (commonly the midpoint of the concentration-response curve, whichever way the signal moves) is 0.0041 µM (active) in assay [2], 0.756 µM (active) in assay [3] and 0.104 µM (active) in assay [4].

`O=C1CCCCCCCCCCCCCCO1`: the AC50 in assay [1] was 11.7 µM (active); in assay [3] it was 10.3 µM (active). Also, the result in assay [2] and in assay [4] was inactive.

Regarding `C=CCOC(=O)CCC1CCCCC1`, the outcome in [1], in assay [2], in assay [3] and in [4] was inactive.

For the molecule `CC(C)(COC(=O)c1ccccc1)COC(=O)c1ccccc1`, the outcome in assay [1], in assay [2] and in assay [4] was inactive. Besides, the AC50 in assay [3] is 20 µM (active).

Take `CC[Si](OC(C)=O)(OC(C)=O)OC(C)=O`: the result in assay [1], in [2], in assay [3] and in assay [4] was inactive.

Regarding `C=C(C)C(=O)O[C@H]1C[C@@H]2CC[C@@]1(C)C2(C)C`, the AC50 in [1] is 33.1 µM (active); in assay [2], 35.3 µM (active); in [3], 30.7 µM (active); in assay [4], 30.9 µM (active).

Consider `CCCCC(CC)COC(=O)/C=C\C(=O)OCC(CC)CCCC` (stereo not given), for which the result in assay [1], in assay [2] and in assay [4] was inactive. Besides, the half-maximal activity concentration (AC50) in assay [3] is 20 µM (active).

Take `C=C[Si](OCC)(OCC)OCC`: the result in assay [1], in [2], in assay [3] and in assay [4] was inactive.

Take `CC(=O)Nc1ccccc1O`: the outcome in assay [1], in assay [2], in [3] and in assay [4] was inactive.

For `O=C(O)c1cn(C2CC2)c2cc(N3CCNCC3)c(F)cc2c1=O`, the outcome in [1], in [2], in assay [3] and in assay [4] was inactive.

As for `CCCCCCCCCCCCCCCCCC(=O)OCC(CC)CCCC` (stereo not given), the result in assay [1], in [2], in [3] and in assay [4] was inactive.

As for `OC[C@H]1O[C@H](O[C@]2(CCl)O[C@H](CCl)[C@@H](O)[C@@H]2O)[C@H](O)[C@@H](O)[C@H]1Cl`, the outcome in assay [1], in assay [2], in assay [3] and in assay [4] was inactive.

For the molecule `BrC1CCC(Br)C(Br)CCC(Br)C(Br)CCC1Br` (stereo not given), the AC50 in [1] is 2.03 µM (active); in assay [3], 4.63 µM (active); in [4], 4.67 µM (active). Further, the result in assay [2] was inactive.

Take `CC(C)c1ccc(C(C)C)cc1`: the outcome in assay [1], in [2], in assay [3] and in assay [4] was inactive.

Take `CC(=O)OCCC(C)CC(C)(C)C` (stereo not given): the result in [1], in [2], in assay [3] and in assay [4] was inactive. Moreover, the AC50 in [3] was 1.85 µM (active).

With `C[C@H]1C[C@@H]2[C@H]([C@@H](O)C[C@@]3(C)[C@H]2CC[C@]3(O)C(=O)CO)[C@@]2(C)C=CC(=O)C=C12`, the outcome in [1] and in assay [4] was inactive. In addition, the AC50 in [2] was 4.3 µM (active) and 1.37 µM (active); in [3], 2.49 µM (active) and 6.67 µM (active).

Regarding `Cc1ccc2n[nH]nc2c1`, the outcome in assay [1], in [2], in assay [3] and in assay [4] was inactive.

For `Cc1cc(C2(c3cc(C)c(O)cc3C)OS(=O)(=O)c3ccccc32)c(C)cc1O`, in assay [1], the AC50 is 27.3 µM (active). Also, the result in assay [1], in assay [2], in [3] and in assay [4] was inactive.

On to `OC1OC[C@@H](O)[C@H](O)[C@H]1O` (stereo not given in full), for which the outcome in [1], in assay [2], in assay [3] and in assay [4] was inactive.

On to `CCC(=O)OCc1ccccc1`, for which the outcome in assay [1], in assay [2], in [3] and in assay [4] was inactive.

As for `c1ccc2sc(SN(C3CCCCC3)C3CCCCC3)nc2c1`, the AC50 in [1] was 5.28 µM (active); in [2], 3.23 µM (active); in [3], 11.4 µM (active); in assay [4], 11.4 µM (active). Besides, the molecule was called inactive in assay [5].

Turning to `CCc1c(C)cc(N)c(CC)c1N`, the outcome in assay [1], in assay [2], in assay [3], in assay [4] and in assay [6] was inactive.

`CCCCCCCCCCCCCCCC(=O)OC[C@H](O)[C@H]1OC(=O)C(O)=C1O`: in [7], the AC50 is 2.33 µM (active).

Turning to `O=C1OC2(c3cc(Br)c(O)c(Br)c3Oc3c2cc(Br)c(O)c3Br)c2c(Cl)c(Cl)c(Cl)c(Cl)c21`, the AC50 in assay [1] is 23.5 µM (active); in assay [3] it was 21.3 µM (active); in assay [4], 18.2 µM (active); in assay [5], 196 nM (active); in assay [9] it was 552 nM (active); in assay [10], 6.67 µM (active). Moreover, in [12], the AC50 is 8.68 µM (active). The result in assay [2], in [8] and in assay [11] was inactive.

Consider `CCn1c2ccccc2c2cc(N)ccc21`, for which the result in assay [1], in assay [3] and in assay [4] was inactive. Further, the AC50 in [2] was 0.0208 µM (active); in [13], 405 nM (active); in assay [5], 2030 nM (active); in assay [11], 27.1 µM (active); in assay [14], 19.3 µM (active); in [12], 3.25 µM (active).
